The values that follow come from the supplement of paper PMC10646978.

Conditions in all cases: modulator concentration 10 µM
For experiment [1], the system named is RAW-Dual (murine macrophage reporter line). Put plainly: NF-kB reporter (SEAP) activity fold change vs agonist alone; higher = enhanced NF-kB activity. Summed up: (§1)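 In 384-well plates holding 50 000 RAW-Dual murine macrophage reporter cells per well, compound at 10 μM final was pre-incubated for 1 hour at 37 °C, after which a PRR agonist was added overnight. Supernatant SEAP read with QUANTI-Blue at 620 nm absorbance reported NF-κB, and Lucia luciferase read with QUANTI-Luc luminescence reported IRF. Fold change values come from dividing each reporter signal by the mean of agonist-only control wells on the same plate, averaged over replicate plates with propagated errors.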

For experiment [2] the test system is unchanged. Nature of the experiment: IRF reporter (Lucia luciferase) activity fold change vs agonist alone; higher = enhanced IRF activity. Summed up:
as §1

Experiment [3] has the same test system. Put plainly: viability score (confluency relative to resting cells, overnight) (fraction); higher = more viable, active = viable (0.7 or more). Summed up:
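A compound met the cutoff when both of two confluency masks exceeded 70% of resting cells. Those masks were made with IncuCyte software from IncuCyte images of RAW-Dual macrophages treated overnight at 10 μM final. This is the basis of the viability score, which is confluency relative to resting cells.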

Where [4] appears, read: agonist: CpG ODN 1826 0.5 ug/mL.

± gives the standard deviation.

Consider `CN1CCN(C2=Nc3cc(Cl)ccc3Nc3ccccc32)CC1`, for which the NF-kB reporter was 0.713 ± 0.058 in experiment [1] (setting [4]), 0.941 ± 0.057 in experiment [1] (agonist: LPS 0.1 ug/mL) and 1.13 ± 0.1 in experiment [1] (agonist: MPLA […]). Besides, the IRF reporter in experiment [2] (agonist: 3'3'-cGAMP 10 ug/mL) was 0.924 ± 0.064; in experiment [2] (agonist: LPS 0.1 ug/mL), 1.47 ± 0.11; in experiment [2] (agonist: MPLA […]) it was 1.46 ± 0.12. For the same compound, the viability score in experiment [3] was 0.981 (active).
As to `CCC(O)=C(C#N)c1nc2ccccc2n1C`, the NF-kB reporter in experiment [1] (setting [4]) worked out at 1.12 ± 0.12; in experiment [1] (agonist: LPS 0.1 ug/mL), 0.938 ± 0.061; in experiment [1] (agonist: MPLA […]), 1.18 ± 0.064. Moreover, the values for the IRF reporter in experiment [2] (agonist: 3'3'-cGAMP 10 ug/mL), in experiment [2] (agonist: LPS 0.1 ug/mL) and in experiment [2] (agonist: MPLA […]) were 0.792 ± 0.033, 1.02 ± 0.07 and 1.37 ± 0.15, respectively. For the same compound, the viability score in experiment [3] is 0.995 (active).
In the case of `COc1cc(C2C(C(=O)c3ccccc3)=C(O)C(=O)N2c2cccnc2)ccc1O` (stereo not given), the NF-kB reporter in experiment [1] (setting [4]) was 0.915 ± 0.14; in experiment [1] (agonist: LPS 0.1 ug/mL), 0.595 ± 0.13; in experiment [1] (agonist: MPLA […]) it was 0.582 ± 0.1. Moreover, the IRF reporter was determined as 0.758 ± 0.068 in experiment [2] (agonist: 3'3'-cGAMP 10 ug/mL), 0.849 ± 0.074 in experiment [2] (agonist: LPS 0.1 ug/mL) and 0.785 ± 0.13 in experiment [2] (agonist: MPLA […]). In addition, the viability score in experiment [3] is 0.97 (active).
`COc1ccc(OC)c(C=NNC(=O)c2cc(C)oc2C)c1`: the values for the NF-kB reporter in experiment [1] (setting [4]), in experiment [1] (agonist: LPS 0.1 ug/mL) and in experiment [1] (agonist: MPLA […]) were 0.912 ± 0.16, 0.925 ± 0.098 and 0.877 ± 0.067, respectively. The figures for the IRF reporter in experiment [2] (agonist: 3'3'-cGAMP 10 ug/mL), in experiment [2] (agonist: LPS 0.1 ug/mL) and in experiment [2] (agonist: MPLA […]) were 0.936 ± 0.044, 1.26 ± 0.22 and 1.25 ± 0.2, respectively. In addition, in experiment [3], the viability score is 0.566 (inactive).
For `COc1ccc(C2SCc3cc(C)c(C)cc3CS2)cc1OC`, the NF-kB reporter came to 0.831 ± 0.11 in experiment [1] (setting [4]), 0.826 ± 0.069 in experiment [1] (agonist: LPS 0.1 ug/mL) and 1.1 ± 0.1 in experiment [1] (agonist: MPLA […]). For the same compound, the IRF reporter is 0.965 ± 0.045 in experiment [2] (agonist: 3'3'-cGAMP 10 ug/mL), 1.4 ± 0.087 in experiment [2] (agonist: LPS 0.1 ug/mL) and 1.64 ± 0.14 in experiment [2] (agonist: MPLA […]). Also, in experiment [3], the viability score is 1.01 (active).
For `Br.O=S(=O)(c1ccc(-c2csc(Nc3ccc(Br)cc3)n2)cc1)N1CCOCC1`, the NF-kB reporter in experiment [1] (setting [4]) was 0.967 ± 0.084; in experiment [1] (agonist: LPS 0.1 ug/mL), 1.08 ± 0.091; in experiment [1] (agonist: MPLA […]) it was 1.1 ± 0.046. For the same compound, the IRF reporter in experiment [2] (agonist: 3'3'-cGAMP 10 ug/mL) came out at 0.951 ± 0.17; in experiment [2] (agonist: LPS 0.1 ug/mL) it was 1.14 ± 0.049; in experiment [2] (agonist: MPLA […]), 0.903 ± 0.059. In addition, the viability score in experiment [3] was 0.999 (active).
For the compound `CC1CCC2C(C)(C)C3CC12CCC3(C)O` (stereo not given), the figures for the NF-kB reporter in experiment [1] (setting [4]), in experiment [1] (agonist: LPS 0.1 ug/mL) and in experiment [1] (agonist: MPLA […]) were 1.04 ± 0.081, 0.883 ± 0.11 and 0.965 ± 0.094, respectively. Moreover, the IRF reporter in experiment [2] (agonist: 3'3'-cGAMP 10 ug/mL) amounted to 0.999 ± 0.052; in experiment [2] (agonist: LPS 0.1 ug/mL), 1.15 ± 0.16; in experiment [2] (agonist: MPLA […]), 1.25 ± 0.23. Also, the viability score in experiment [3] was 1.05 (active).
Take `NC(=NOC(=O)c1ccc2nsnc2c1)c1ncon1`: the NF-kB reporter in experiment [1] (setting [4]) is 1.04 ± 0.17; in experiment [1] (agonist: LPS 0.1 ug/mL), 0.965 ± 0.084; in experiment [1] (agonist: MPLA […]), 0.905 ± 0.088. The figures for the IRF reporter in experiment [2] (agonist: 3'3'-cGAMP 10 ug/mL), in experiment [2] (agonist: LPS 0.1 ug/mL) and in experiment [2] (agonist: MPLA […]) were 0.922 ± 0.035, 1.05 ± 0.11 and 1.18 ± 0.12, respectively. For the same compound, in experiment [3], the viability score was 0.996 (active).
As for `CCCCS(=O)(=O)N[C@@H](Cc1ccc(OCCCCC2CCNCC2)cc1)C(=O)O.Cl.O`, the NF-kB reporter in experiment [1] (setting [4]) was 1.2 ± 0.34; in experiment [1] (agonist: LPS 0.1 ug/mL), 1.05 ± 0.057; in experiment [1] (agonist: MPLA […]) it was 0.987 ± 0.075. Moreover, the IRF reporter came out at 0.907 ± 0.035 in experiment [2] (agonist: 3'3'-cGAMP 10 ug/mL), 1.14 ± 0.23 in experiment [2] (agonist: LPS 0.1 ug/mL) and 1.26 ± 0.12 in experiment [2] (agonist: MPLA […]). Moreover, the viability score in experiment [3] was 0.99 (active).
`Br.Fc1ccc(-c2csc(Nc3ccc4c(c3)OCO4)n2)cc1`: the NF-kB reporter came to 0.871 ± 0.076 in experiment [1] (setting [4]), 0.946 ± 0.066 in experiment [1] (agonist: LPS 0.1 ug/mL) and 1.02 ± 0.038 in experiment [1] (agonist: MPLA […]). For the same compound, the IRF reporter turned out to be 0.315 ± 0.022 in experiment [2] (agonist: 3'3'-cGAMP 10 ug/mL), 1.03 ± 0.076 in experiment [2] (agonist: LPS 0.1 ug/mL) and 1.29 ± 0.12 in experiment [2] (agonist: MPLA […]). In addition, in experiment [3], the viability score is 0.999 (active).
With `CCC(=O)Nc1ccc(NC(=O)c2ccc([N+](=O)[O-])cc2)cc1`, the values for the NF-kB reporter in experiment [1] (setting [4]), in experiment [1] (agonist: LPS 0.1 ug/mL) and in experiment [1] (agonist: MPLA […]) were 0.982 ± 0.086, 1.05 ± 0.072 and 0.991 ± 0.14, respectively. Moreover, the IRF reporter is 0.978 ± 0.054 in experiment [2] (agonist: 3'3'-cGAMP 10 ug/mL), 1.43 ± 0.12 in experiment [2] (agonist: LPS 0.1 ug/mL) and 1.12 ± 0.075 in experiment [2] (agonist: MPLA […]). Moreover, the viability score in experiment [3] was 1.01 (active).
For `CCCCOc1cc(C(=O)NCCN(CC)CC)c2ccccc2n1.Cl`, the NF-kB reporter in experiment [1] (setting [4]) stood at 0.759 ± 0.17; in experiment [1] (agonist: LPS 0.1 ug/mL), 1.04 ± 0.18; in experiment [1] (agonist: MPLA […]) it was 1.04 ± 0.067. Besides, the IRF reporter came out at 0.776 ± 0.039 in experiment [2] (agonist: 3'3'-cGAMP 10 ug/mL), 1.41 ± 0.41 in experiment [2] (agonist: LPS 0.1 ug/mL) and 1.82 ± 0.14 in experiment [2] (agonist: MPLA […]). In experiment [3], the viability score was 0.93 (active).
For `c1ccc(OCCOc2ccc(Nc3ccnc4cc5ccccc5cc34)cc2)cc1`, the figures for the NF-kB reporter in experiment [1] (setting [4]), in experiment [1] (agonist: LPS 0.1 ug/mL) and in experiment [1] (agonist: MPLA […]) were 0.294 ± 0.05, 1.04 ± 0.067 and 1.8 ± 0.17, respectively. For the same compound, the IRF reporter in experiment [2] (agonist: 3'3'-cGAMP 10 ug/mL) was 0.896 ± 0.035; in experiment [2] (agonist: LPS 0.1 ug/mL) it was 1.48 ± 0.13; in experiment [2] (agonist: MPLA […]), 1.78 ± 0.17. Besides, in experiment [3], the viability score is 0.23 (inactive).
In the case of `O=C(Nc1cc(C(F)(F)F)cc(C(F)(F)F)c1)c1cc2ccccc2o1`, the NF-kB reporter stood at 0.961 ± 0.082 in experiment [1] (setting [4]), 1.05 ± 0.08 in experiment [1] (agonist: LPS 0.1 ug/mL) and 0.952 ± 0.12 in experiment [1] (agonist: MPLA […]). Besides, the IRF reporter in experiment [2] (agonist: 3'3'-cGAMP 10 ug/mL) stood at 0.953 ± 0.042; in experiment [2] (agonist: LPS 0.1 ug/mL) it was 1.32 ± 0.25; in experiment [2] (agonist: MPLA […]), 1.03 ± 0.29. In addition, the viability score in experiment [3] is 1.01 (active).
For the compound `CCCN(CCC)CCc1cccc2c1CC(=O)N2.Cl`, the NF-kB reporter in experiment [1] (setting [4]) stood at 0.998 ± 0.079; in experiment [1] (agonist: LPS 0.1 ug/mL), 0.945 ± 0.046; in experiment [1] (agonist: MPLA […]) it was 1.03 ± 0.074. For the same compound, the IRF reporter in experiment [2] (agonist: 3'3'-cGAMP 10 ug/mL) stood at 0.926 ± 0.071; in experiment [2] (agonist: LPS 0.1 ug/mL), 0.925 ± 0.037; in experiment [2] (agonist: MPLA […]) it was 0.912 ± 0.083. Besides, in experiment [3], the viability score was 0.997 (active).
